Consider 45 molecules from PubChem BioAssay AID686978 (National Center for Advancing Translational Sciences (NCATS), 2013).

The whole screen tested about 420,000 compounds, of which about 64,000 (15%) were called active. Inconclusive results (about 27%) are left out. The list is a sample of the results. Values without a mark were called inactive. Calls follow the shape of the dose curve; as a rule, active = well fitted inhibition curve with a large enough effect; inconclusive = small, poorly fitted or top-dose-only effect; inactive = flat fitted curve, though single readings scatter.
% is scaled to controls: 0 for no effect and ±100 for the full control effect; potency is read from the fitted curve at half-maximal effect.

A short description of the test: qHTS for Inhibitors of human tyrosyl-DNA phosphodiesterase 1 (TDP1): qHTS in cells in absence of CPT. Also: nearly all actives have a fitted effect of over 55% in size. As to conditions: DT40 Tdp1-/- hTDP1 cells, no CPT, ATP luminescence, 48 h; activity change, negative = growth inhibition: at 46.2 µM (top of the series). In outline: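 Luminescent ATP content (CellTiter-Glo) served as the growth readout. Knockout chicken DT40 cells expressing human TDP1 were exposed to compounds without camptothecin for a minimum 48 hr at 37 °C.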
Background: In qHTS, concentration-response curves come from the screen itself.
As for `CC(NC(=O)CCCC1CCCCC1)c1ccc(S(N)(=O)=O)cc1` (stereo not given), the “activity change, negative = growth inhibition” value is -26.5%.
For the molecule `CNS(=O)(=O)c1ccc(N2CCCC2=O)c([N+](=O)[O-])c1`, the “activity change, negative = growth inhibition” value is -18.6%.
In the case of `COc1cccc(-c2cc(NCCc3c[nH]c4ccc(OC)cc34)ncn2)c1`, the Potency is 23.1 µM (active).
`CN(C(=O)CN(CCO)CC(=O)N(C)C(C)(C)Cc1ccccc1)C(C)(C)Cc1ccccc1`: the “activity change, negative = growth inhibition” value was -1.77%.
`CCC(=O)Nc1ccc2nc(C)n(Cc3ccccc3Cl)c(=O)c2c1`: the “activity change, negative = growth inhibition” value was -24.9%.
Regarding `CCN(CC)c1ccc(/C=N/NC(=O)c2cnccn2)c(O)c1`, the Potency was 4.11 µM (active).
In the case of `C[C@@H](NC(=O)c1nc[nH]c1C(=O)N1CCN(C(=O)OC(C)(C)C)CC1)c1ccccc1`, the “activity change, negative = growth inhibition” value was -23.7%.
On the same count and under the same terms, for `CCOC(=O)c1ccccc1NC(=O)CSc1nc2c(sc(=S)n2CC)c(=O)[nH]1` the value was 16.5%; for `CC(Oc1ccccc1)C(=O)N[C@@H]1C(=O)N2[C@@H]1SC(C)(C)[C@@H]2C(=O)O` (stereo not given in full), -3.68% [at 21.1 µM]; for `CCCCNC(=O)OC1CC2CC1[C@H]1CCCCN1C2=O` (stereo not given in full), -20.1%.
For `CCOC(=O)CNC(=O)c1nn(-c2cccc(OC)c2)c(=O)c2ccccc12`, the “activity change, negative = growth inhibition” value is -15.7%.
Turning to `COc1cccc(N2CC(C(=O)Nc3c(C)cccc3C)CC2=O)c1` (stereo not given), the “activity change, negative = growth inhibition” value is -17.9%.
The same measure, in the same setting: in the case of `COc1ccc(/C=C/c2noc(-c3ccccc3OC(C)=O)n2)cc1` it was -13.5%.
On the same count and under the same terms, for `CCc1nc2ccc(C(=O)Nc3ccc(OC)c(OC)c3)cn2c1N(C)C(=O)c1cccc(OC)c1` the value was -12.6%.
For the molecule `Cc1cccc(C)c1-n1c(C)cc(/C=C2\C(=O)NN(c3ccccc3)C2=O)c1C`, the “activity change, negative = growth inhibition” value was -29.2%.
`O=C(c1ccccc1)N1CCN(C(=O)N2CCCCC2)CC1`: the “activity change, negative = growth inhibition” value was 0.232%.
The same measure, in the same setting: in the case of `O=C(O)c1ccccc1-c1ccccc1C(=O)NCc1cccnc1` it was -1.27%; in that of `Cc1cc(C)cc(NC(=O)C(OC(=O)c2ccc(O)cc2)c2ccccc2)c1` (stereo not given), 1.18%; in that of `CCCNC(=O)c1onc(CSc2ccc(F)cc2)c1C(=O)NC(C)C`, -18.8%.
Take `CC(=O)NCc1ccc(S(=O)(=O)NC2CCN(Cc3ccccc3)CC2)cc1`: the “activity change, negative = growth inhibition” value is -25.9%.
Same read-out and setting: in the case of `CCc1cccc(C)c1NC(=O)COC(=O)CC1CCCC1` it was 4.08%; in that of `COC(=O)[C@H]1Cc2cnoc2C[C@]1(C)C(=O)O`, 2.02%.
Consider `N/C(=N\OC(=O)CCn1cccc(C(F)(F)F)c1=O)c1ccc(OC(F)(F)F)cc1`, for which the “activity change, negative = growth inhibition” value was -14%.
Take `NC(=O)C1=C[C@H](c2csc3ccccc23)C[C@H](OCc2ccc(CO)cc2)O1`: the Potency is 20.6 µM (active).
As for `CCOC(=O)c1c(SCC(=O)Nc2cccc(C)c2C)nc(=O)[nH]c1C`, the “activity change, negative = growth inhibition” value was -20.6%.
For the molecule `C=CCn1c(-c2sc(-c3ccccc3)nc2C)n[nH]c1=S`, the Potency was 23.1 µM (active).
`CN(C)c1ccc(/C=C/c2sc3ccccc3[n+]2CCCCBr)cc1`: the Potency was 0.316 µM (active).
The same measure, in the same setting: for `CCOC(=O)/C=C/C(=O)OCC(=O)NC(c1ccccc1)c1ccccc1` the value was 8.2 µM (active).
Regarding `COc1ccc(C)cc1S(=O)(=O)N(CC(=O)Nc1cccc([N+](=O)[O-])c1)c1ccc(C)cc1`, the Potency is 13 µM (active).
On to `CCN(CC)CCN(C)C(c1ccnc2ccccc12)c1nnnn1-c1ccc2c(c1)OCCO2` (stereo not given), for which the Potency was 18.4 µM (active).
For the molecule `COCCCNC(=O)c1c(NC(=O)c2cc(=O)c3cc(C)c(C)cc3o2)sc2c1CCCC2`, the “activity change, negative = growth inhibition” value was -16.2%.
The same measure, in the same setting: for `CC(C)C(=O)OCC(=O)Nc1ccc2c(c1)CCC2` the value was 1.2%.
The same measure, in the same setting: for `COc1ccc(CCNC(=O)C(=O)NCc2ccccc2C)cc1OC` the value was 6.43%; for `O=C(Cc1ccc([N+](=O)[O-])cc1)Nc1ccc(C(=O)N2CCOCC2)cc1`, -10.5%.
`CC(C)(C)CC(C)(C)NCC(O)COCCOc1ccc(Br)cc1` (stereo not given): the Potency was 2.31 µM (active).
`CCOC(=O)CNC(=O)CSc1nnnn1-c1cc(C)ccc1C`: the “activity change, negative = growth inhibition” value was -6.94%.
On the same count and under the same terms, in the case of `Cc1ccc(NC(=O)NC2CCCCC2)cc1S(=O)(=O)N1CCOCC1` it was -4.9%; in that of `Cc1ccc(C)c(N2CCN(C(=O)CCc3c(C)nc4c(c3C)c(=O)n(C)c(=O)n4C)CC2)c1`, -2.29%.
For `O=C1N/C(=N\N=C\c2ccco2)SC1Cc1ccc(F)cc1` (stereo not given), the “activity change, negative = growth inhibition” value was -17.3%.
The same measure, in the same setting: for `C#CCO[C@@H]1C[C@H](n2cnc3c(=O)[nH]c(NC(=O)C(C)C)nc32)O[C@@H]1CO` the value was 3.17%.
As to `C=CCOC(=O)c1ccccc1C(=O)OCC=C`, the “activity change, negative = growth inhibition” value is -12.2%.
Same read-out and setting: for `Cc1cc(C(=O)OCC(=O)c2c(N)n(C)c(=O)n(C)c2=O)c(C)o1` the value was -4.19%.
The same measure, in the same setting: in the case of `CCOC(=O)N1CCN(C(=O)C2CCN(S(C)(=O)=O)CC2)CC1` it was -4.04%; in that of `CCC(=O)N1CCC(C(N)=O)(N2CCCCC2)CC1`, -3.17%; in that of `O=C(Nc1cccnc1Oc1ncnc2cc(Cl)ccc12)c1ccc(F)cc1`, 1.07%.
